# The other results are listed elsewhere or left out. Calls of active or inactive are those of the source. Unless noted, the rule behind the calls is not given here.
# Test system: not listed separately
# Assay: PMA/ionomycin-induced NF-kB reporter inhibitors, Jurkat retest, confirmation, T-cell NF-kB inhibitor project, cell-based, luminescence, single concentration (AID 435020;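 active = inhibition reaching about 45% at 4 µM in either replicate, limit read from the data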;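 note: plate controls were PMA/ionomycin stimulated DMSO wells for no effect and unstimulated DMSO wells for full effect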)
# Conditions: Jurkat NF-kB luciferase, 16 h, at 4 µM, stronger effect = higher value
row,Compound,inhibition
1,Cc1cc2ccccn2c1C(C[N+](=O)[O-])c1c(F)cccc1Cl (configuration not stated),6.25% (inactive)
2,C[C@]12CC[C@H](O)C[C@H]1CC[C@@H]1C2CC[C@]2(C)[C@@H](C3=CC(=O)OC3)[C@@H](O)C[C@]12O (some centres not stated),-17.1% (inactive)
3,CCOc1ccc(-c2cc(C)[n+](CCN(CC)CC)c(-c3ccc(OCC)cc3)c2)cc1,21.7% (inactive)
4,CCCCCCCCCCCCn1ccc(=N)cc1,80.3% (active)

# Test system: not listed separately
# Assay: Apaf-1 inhibitors, single-dose retest, confirmation, biochemical, fluorescence, DEVD-Rh110, 20 µM (AID 504614;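 active = mean inhibition of at least 40% at 20 µM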;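 note: plate controls were DMSO wells for no effect and DEVD-CHO caspase inhibitor control wells for full effect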)
# Conditions: reconstituted apoptosome, caspase-3 DEVD-Rh110 fluorescence; at 20 µM; stronger effect = higher value
row,Compound,inhibition
1,CCOC(=O)c1c(N)n(Cc2ccccc2)c2nc3ccccc3nc12,12.5% (inactive)
2,CCCCCn1c(=O)c(C(=O)Nc2c(C)n(C)n(-c3ccccc3)c2=O)c(O)c2ccccc21,42.9% (active)
3,CNCC(O)c1cc(F)c(OCc2ccccc2)c(OCc2ccccc2)c1F (configuration not stated),12.9% (inactive)
4,CC(Cc1ccccc1)NCCC(c1ccccc1)c1ccccc1 (configuration not stated),12.8% (inactive)
5,CCCCCCCCCCCCn1ccc(=N)cc1,32% (inactive)

# Test system: not listed separately
# Assay: Rh110 fluorescence interference by putative Apaf-1 inhibitors, confirmation, artefact control for Apaf-1 inhibitor project, biochemical, 20 µM (AID 504615;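 active = signal rise of 40% or more at 20 µM, treated as a fluorescence artifact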)
# Conditions: quenched caspase reaction, at 20 µM, stronger effect = higher value
row,Compound,activation (fluorescence interference)
1,CCOC(=O)c1c(N)n(Cc2ccccc2)c2nc3ccccc3nc12,5.83% (inactive)
2,CCCCCn1c(=O)c(C(=O)Nc2c(C)n(C)n(-c3ccccc3)c2=O)c(O)c2ccccc21,-2.75% (inactive)
3,CNCC(O)c1cc(F)c(OCc2ccccc2)c(OCc2ccccc2)c1F (configuration not stated),12.9% (inactive)
4,CC(Cc1ccccc1)NCCC(c1ccccc1)c1ccccc1 (configuration not stated),7.45% (inactive)
5,CCCCCCCCCCCCn1ccc(=N)cc1,3.55% (inactive)

# Test system: not listed separately
# Assay: inhibition of Brca1/Bard1 split-luciferase complementation, confirmation, counter-screen for Mdm2/MdmX interaction inhibitor project, luminescence, single concentration (AID 504668)
# Conditions: Brca1/Bard1 bimolecular luciferase complementation counterscreen, at 8 µM, stronger effect = higher value
row,Compound,inhibition
1,COc1ccc2c(c1)/C(=C/c1cnc[nH]1)C(=O)N2,32.2% (active)
2,Cc1cc(O)c2c(c1)C(=O)C13C(=C2O)C(=O)[C@H]2[C@@H](O)[C@@H]1[C@H]1[C@H](O)[C@@H]3C(=O)C3=C(O)c4c(O)cc(C)cc4C(=O)C312 (some centres not stated),29.6% (active)
3,Clc1ccc(C(c2ccc(Cl)cc2)n2cc[n+](CC(OCc3ccc(Cl)cc3Cl)c3ccc(Cl)cc3Cl)c2)cc1 (configuration not stated),28.6% (active)
4,CCn1nc(/C=C/c2ccccc2)nc2c(=O)n(C)c(=O)nc1-2,24.6% (active)
5,C[C@@H]1O[C@@H](O[C@H]2C[C@@H](O)[C@]3(CO)[C@@H]4C(CC[C@]3(O)C2)[C@@]2(O)CC[C@H](C3COC(=O)C3)[C@@]2(C)C[C@H]4O)[C@H](O)[C@H](O)[C@H]1O (some centres not stated),24.4% (active)
6,C[C@]12CC[C@H]3[C@@H](CC[C@]4(O)C[C@@H](O)CC[C@]34C=O)[C@@]1(O)CC[C@@H]2C1=CC(=O)OC1,28% (active)
7,Cc1cc2ccccn2c1C(C[N+](=O)[O-])c1c(F)cccc1Cl (configuration not stated),29.6% (active)
8,COc1cc2c3c(c1OC)Oc1ccc(cc1)C[C@H]1c4c(cc(OC)c(OC)c4Oc4ccc(cc4)C[C@@H]3N(C)CC2)CCN1C,35.2% (active)
9,Cc1cccc(-n2c(O)c(/C=C3/C(c4ccccc4)=Nc4ccccc43)c(=O)[nH]c2=O)c1,35.8% (active)
10,C/C=C(\C)C(=O)OC1C(C)=C2C(C1OC(=O)CCCCC)C(C)(OC(C)=O)CC(OC(=O)CCC)C1(O)C2OC(=O)C1(C)O (configuration not stated),24.1% (active)
11,O=Cc1cn(Cc2ccc(F)cc2Cl)c2ccccc12,35.1% (active)
12,Brc1ccc2c(c1)C(OC1CN3CCC1CC3)c1ccccc1CS2 (configuration not stated),33.8% (active)
13,CN(C)c1ccc(-[n+]2c(-c3ccccc3)cc(-c3ccccc3)cc2-c2ccccc2)cc1,23.3% (active)
14,C[C@@H]1O[C@@H](O[C@H]2C[C@@H](O)[C@]3(CO)[C@H]4[C@H](O)C[C@]5(C)[C@@H](C6COC(=O)C6)CC[C@]5(O)[C@@H]4CC[C@]3(O)C2)[C@H](O)[C@H](O)[C@H]1O (some centres not stated),26.8% (active)
15,c1ccc2c(N3CCNCC3)nsc2c1,29.6% (active)
16,CCOC(=O)c1ccc(-[n+]2c(-c3ccccc3)cc(-c3ccccc3)cc2-c2ccccc2)cc1,23.6% (active)
17,COc1cc2c3cc1Oc1c(OC)c(OC)cc4c1[C@H](Cc1ccc(cc1)Oc1cc(ccc1O)C[C@H]3N(C)CC2)N(C)CC4,29.8% (active)
18,CCOc1cccc(CNCCc2c(C)[nH]c3ccc(OC(F)(F)F)cc23)c1O,29.9% (active)
19,Cn1c(NN=O)nc2ccccc21,35.8% (active)
20,N#CC(C#N)=NNc1ccc(-n2ccc(C(F)(F)F)n2)cc1,31.2% (active)
21,CC(C)c1oc(=O)cc2c1[C@@H](O)[C@H]1OC(=O)[C@@]3(C)C[C@@H](O)[C@@H](O)[C@@]2(C)C13 (some centres not stated),29.6% (active)
22,CCn1nc(-c2ccccc2)nc2c(=O)n(C)c(=O)nc1-2,23.3% (active)

# Biological target: Tumor necrosis factor receptor superfamily member 10B (Homo sapiens) (UniProt O14763)
# Assay: caspase-8 TRAIL sensitization, hit retest, confirmation, cell-based, NB7+caspase-8, with/without TRAIL, luminescence panel (AID 651596; in the data active = activity above about 50%)
# Conditions: NB7 neuroblastoma + caspase-8, TRAIL sensitization, luminescence viability, with TRAIL, mean of runs, at 10 µM, stronger effect = higher value
# Tumor necrosis factor receptor superfamily member 10B (Homo sapiens), sequence (O14763 whole entry, looked up): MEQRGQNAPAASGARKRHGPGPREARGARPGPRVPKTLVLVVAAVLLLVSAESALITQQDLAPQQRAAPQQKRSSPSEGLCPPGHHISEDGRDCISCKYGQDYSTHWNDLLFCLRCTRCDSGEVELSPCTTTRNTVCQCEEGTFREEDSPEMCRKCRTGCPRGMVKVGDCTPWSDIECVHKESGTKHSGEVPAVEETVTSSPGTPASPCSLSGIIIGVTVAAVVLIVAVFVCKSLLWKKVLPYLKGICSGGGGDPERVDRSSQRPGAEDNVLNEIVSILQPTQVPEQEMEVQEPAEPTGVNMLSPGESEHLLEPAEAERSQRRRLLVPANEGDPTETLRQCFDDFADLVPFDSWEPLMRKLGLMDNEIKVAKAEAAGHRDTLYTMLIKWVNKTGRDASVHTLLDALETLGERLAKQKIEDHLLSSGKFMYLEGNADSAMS
row,Compound,activity [%]
1,COc1cccc(-c2nc3ccc(N4CCN(C)CC4)cc3[nH]2)c1,90.4
2,CCOc1ccc(-c2cc(C)[n+](CCN(CC)CC)c(-c3ccc(OCC)cc3)c2)cc1,62.5
3,CCCCCCCCCCCCn1ccc(=N)cc1,92.9

# Test system: not listed separately
# Assay: as above
# Conditions: NB7 neuroblastoma + caspase-8, without TRAIL, luminescence viability, without TRAIL, mean of runs, at 10 µM
row,Compound,activity [%]
1,COc1cccc(-c2nc3ccc(N4CCN(C)CC4)cc3[nH]2)c1,87.8
2,CCOc1ccc(-c2cc(C)[n+](CCN(CC)CC)c(-c3ccc(OCC)cc3)c2)cc1,59.2
3,CCCCCCCCCCCCn1ccc(=N)cc1,80
